# Imprint erasure – qHTS Assay for Compounds that Induce Erasure of Genomic Imprints; Potency, µM (top dose mostly 60.7 µM), for inactives: top-dose activity change, positive = activation, most hits filed as activators; AID 1948, 2009; mouse ES Peg3-LacZ reporter, beta-gal luminescence, 40 h; 0.02% of 110,000 active
#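 Imprint erasure is scored as LacZ activity from the silenced maternal Peg3 allele in feeder-free female ES cells cultured 40 h with LIF. Luminescence is normalized to in-plate negative controls and fitted to the Hill equation.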
# p53ts 32C tox – qHTS Screen for Compounds that Selectively Target Cancer Cells with p53 Mutations: Cytotoxicity of p53ts Cells at the Permissive Temperature. H1299-p53A138V at 32C, ATP luminescence viability, 24 h. Potency, µM (top dose mostly 46.1 µM), for the others: top-dose activity change, negative = cytotoxicity, usual class: cytotoxic. 0.93% of 130,000 active;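 further: 0% = DMSO and -100% = full killing by reference compound; nearly all actives have a fitted effect of over 55% in size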
#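 H1299-p53 A138V cells (temperature-sensitive p53) exposed 24 h to up to 46 uM compound at 32C, where p53 is wild-type in conformation. Viability read as ATP luminescence and normalised to DMSO and 100 uM tamoxifen. AC50 fitted with the Hill equation.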
# p53ts 39C kill – qHTS Screen for Compounds that Selectively Target Cancer Cells with p53 Mutations: Cytotoxicity of p53ts Cells at the Nonpermissive Temperature; Potency, µM (doses to about 46.1 µM), for inactives: at the highest dose activity change, negative = cell killing, hits mostly cytotoxic; 1.5% of 130,000 active; H1299-p53A138V viability at 39C, ATP luminescence, 24 h; further: on the % scale 0 is the no-effect control and ±100 the full control effect; nearly all actives have a fitted effect of over 55% in size
# IkB signaling – IkB Signaling; 0.04% of 110,000 active; Potency, µM (top dose mostly 57.1 µM), inactives show at the top dose IkBa stabilization activation; ABC-DLBCL IkBa-CBG/CBR dual luciferase ratio, 4 h; response scale: scaled: untreated 0%, proteasome inhibitor 100%; active means well fitted curve in the direction sought with a large enough effect in the signal ratio, not every such curve was filed as active; inconclusive means small, poorly fitted or top-dose-only effect, or a change in a side signal; the % refers to the signal ratio;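 further: the direction sought is a rising ratio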
#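 Luminescence ratio of IκBα-fused green versus native red beetle luciferase in OCI-Ly3 cells, 4 h post-doxycycline with compound; red signal alone, scaled from basal (0%) to zero light (-100%), flagged nonspecific or cytotoxic effects.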
# * marks the source's active call; other numbers are inactive results; ? = inconclusive; . = not tested or not shown; ! = not confirmed by another sample; [ ] = dose if it differs, or a comment. This is a sample that favours compounds with a hit; in the whole collection about 1.8% have one here. Unless noted, the call rests on the fitted dose curve; in most records, active means well fitted curve in the direction sought with a large enough effect; inconclusive means small, poorly fitted or top-dose-only effect, or another doubt; inactive means no such curve, though single readings can be large; an effect the other way counts as inactive or inconclusive. Potency means the concentration at half of the fitted maximal effect.
SMILES,Imprint erasure,p53ts 32C tox,p53ts 39C kill,IkB signaling
CCOc1ccc(CNC(=O)C2CCCN(c3nn4cc(-c5ccc(OC)cc5)nc4s3)C2)cc1 (stereo not drawn),.,1%,.,.
c1cc2c(cc1-c1cnc3n1CCC3)OCCO2,-6%,?,13µM*,?
CN(c1ccccc1)S(=O)(=O)c1nnc(NC(=O)C2CCCCC2)s1,-23%[10.9 µM],7.9µM*,16µM*,-1%
NCCc1ccc(O)c(O)c1,-41%,13µM*!,?,-1%
Cc1conc1NC(c1cccs1)c1ccc2cccnc2c1O (stereo not drawn),-48%,13µM*,?,?
CN(C)c1ccc(-c2nc(N3CCNCC3)c3ccccc3n2)cc1,-65%,13µM*,10µM*,-5%[11.4 µM]
CCC1(O)CC2CN(CCc3c([nH]c4ccccc34)[C@@](C(=O)OC)(c3cc4c(cc3OC)N(C=O)C3[C@]45CCN4CC=C[C@@](CC)([C@@H](OC(C)=O)[C@]3(O)C(=O)OC)[C@H]45)C2)C1 (stereo partly drawn),-22%,.,.,.
Fc1ccccc1Cc1cn2cc(-c3ccc(Cl)cc3)nc2s1,7%[10.9 µM],?,10µM*,?
CCN(CC)CCn1c(NCc2ccc(OC)cc2)nc2ccccc21,-20%,-10%,-2%,2%
COc1ccccc1/C=N/Nc1nncc2ccccc12,.,?,-8%,.
Cc1cccc(-c2nc(SCc3cc(=O)c4c(C)cc(C)cc4[nH]3)n[nH]2)c1,13%[10.9 µM],?,20µM*,0%
COc1ccccc1-c1cc(C(=O)NCc2ccccc2)c2c(-c3ccc(C)cc3)[nH]nc2n1,-16%[10.9 µM],7%,-5%,1%
COc1ccc(S(=O)(=O)N2CCN(c3ccccc3F)CC2)cc1-c1noc(C)n1,-7%[10.9 µM],?,13µM*,0%
CCCOc1ccc(NC(=O)CC2C(=O)N(c3ccccc3)C(=O)N2Cc2ccc(F)cc2)cc1 (stereo not drawn),4%[10.9 µM],-1%,-15%,1%
COc1ccc(CCNC(=O)Cn2c(=O)c3cccn3c3ccccc32)cc1OC,-3%[10.9 µM],-21%,16µM*,?
CN1CCN(C(=O)c2cc(-c3ccc(O)cc3)on2)CC1,-17%,-10%,-13%,2%
CC(C)(C)OC(=O)N1CCC(c2c(C(=O)NCc3ccc4c(c3)OCO4)cnn2-c2ccc(F)cc2F)CC1,6%[10.9 µM],14%,-17%,?
Cc1ccc(-n2ncc3c(N4CCCCCC4)ncnc32)cc1,-46%[10.9 µM],3.2µM*,2.5µM*,2%
COc1ccc2[nH]c(=O)c(CN(Cc3nnnn3Cc3ccco3)C3CCCCC3)cc2c1,-12%,-4%,-6%,1%
O=C(/C=C/N1CCOCC1)c1coc2ccccc12,.,16µM*,?,.
c1ccc(-n2nnc3c(N4CCOCC4)ncnc32)cc1,-85%,13µM*,13µM*,?
Clc1ccc(-c2nc(-c3ccccn3)no2)cc1Cl,-65%,5µM*,7.9µM*,?
O=[N+]([O-])c1ccc(NN=C2c3ccccc3Cc3ccccc32)c([N+](=O)[O-])c1,8%[10.9 µM],-1%[9.22 µM],-1%[9.22 µM],3%[11.4 µM]
N=c1n(CCO)c2ccccc2n1CCOc1ccc(F)cc1,-15%[10.9 µM],-10%,-13%,?
Cc1cc2nc(-c3cccc(NC(=O)C(C)C)c3C)oc2cc1C,-12%[10.9 µM],?,0.13µM*,4%
SMILES,Imprint erasure,p53ts 32C tox,p53ts 39C kill,IkB signaling
COc1cccc(N2CCN(C(=O)C3CCC(CNS(=O)(=O)c4ccc(Br)s4)CC3)CC2)c1 (stereo not drawn),-11%[10.9 µM],0%,-24%,?
CCOc1cccc(C(=O)N(Cc2ccc(CC)cc2)C2CCS(=O)(=O)C2)c1 (stereo not drawn),-5%[10.9 µM],9%,-1%,-3%
COc1ccc(C(=O)Nc2cc(OC)nc(OC)n2)cc1,.,16µM*,10µM*,.
COc1ccc(C(C)=O)cc1COC(=O)c1cnc(C)cn1,16µM*,3%,3%,-3%
O=C(c1ccc2c(c1)N(Cc1cccc(Cl)c1)C(=O)c1ccccc1S2(=O)=O)N1CCCCCC1,-14%[10.9 µM],-4%,-1%,?
CCOc1ccc(NC(=O)Cn2c(=O)n(-c3ccccc3)c(=O)c3c4c(sc32)CCCC4)cc1,20%[10.9 µM],-9%,-10%,-1%
COC(=O)c1ccc(Cl)cc1NC(=O)N(Cc1ccc(OC)cc1)C1CCN(C(C)=O)CC1,.,-13%,.,.
COC(=O)COc1ccc2oc(-c3ccc(OC)cc3)cc(=O)c2c1,-9%[10.9 µM],-7%,-7%,3%
Cn1c(C(=O)Nc2ccc3c(c2)OCO3)cc2sccc21,-52%,?,16µM*,3%

# Compound activity: PubChem BioAssay, National Center for Advancing Translational Sciences (NCATS)
